Compound activity from PubChem BioAssay.
Pf growth 96h = inhibits malaria parasite growth, 96 h; P. falciparum luciferase reporter growth, 96 h; Potency, µM (highest dose often 28.7 µM), usual class: inhibitors; 6.9% of 320,000 active; AID 504834
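Cell-based qHTS: luciferase-tagged P. falciparum in erythrocytes (2% hematocrit, 0.05% parasitemia final) incubated with compounds for 96 hours, 37 C, 5% CO2; luciferase detection reagent then added and luminescence measured.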
AMA1-RON2 inh = inhibitors of Plasmodium falciparum AMA1-RON2 interaction; AID 720542; 0.2% of 360,000 active; AlphaScreen AMA1-biotinylated RON2 peptide binding; Potency, µM (highest dose often 58.2 µM), usual class: inhibitors; note: nearly all actives have a fitted effect of over 45% in size
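AMA1 (3D7) with his tag at 25 nM final met compounds first, then biotinylated RON2 peptide at 25 nM; detection used donor plus acceptor beads, 10 µg/mL apiece, read by AlphaScreen after 30 min at room temperature.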
SARS PLpro yeast = blocks SARS-CoV papain-like protease in a yeast assay; S. cerevisiae expressing SARS-CoV PLpro, growth rescue; Potency, µM (titrated, usually from 32.9 µM), usual class: activators; 0.19% of 330,000 active; AID 485353; calls by dose curve; note: nearly all actives have a fitted effect of over 55% in size
Shiga toxin inh = inhibitors of Shiga toxin in Vero cells. Vero cells, Shiga toxin protein synthesis inhibition reporter. 9.2% of 290,000 active. inhibition, % at 38.7 µM; in the data active = inhibition mostly above about 28%, no sharp cut-off; inactive = mostly below about 43%
Cycloheximide cs = affects cycloheximide protein synthesis inhibition readout, counter-screen. cell reporter, cycloheximide protein synthesis inhibition counterscreen. max response, %. 12% of 300,000 active; in the data active = max response mostly above about 13%, no sharp cut-off; inactive = mostly below about 14%; note: read at 38.3 µM for the half of the compounds with a filed dose
Pf growth 48h = inhibits P. falciparum growth in the first generation, 48 h; P. falciparum luciferase growth in erythrocytes, 48 h; Potency, µM (top dose mostly 28.7 µM), hits mostly inhibitors; 5.9% of 310,000 active
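Cell-based growth assay: transgenic P. falciparum expressing firefly luciferase, cultured in red cells within RPMI 1640 containing 0.5% w/v Albumax, 24 mM bicarbonate and gentamycin. A drop in luciferase activity indicates inhibition.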
Hits are given with their value; i = inactive; ? = inconclusive; nt = not tested or not shown; [ ] = another dose, or the depositor's remark. Sampled rows, rich in hits. Any-hit rate of the full collection: about 19%. Unless noted, calls come from the whole dose curve; as a rule, active = well fitted curve in the direction sought with a large enough effect; inconclusive = small, poorly fitted or top-dose-only effect, or another doubt; inactive = no such curve, though single readings can be large; an effect the other way counts as inactive or inconclusive.

SMILES | Pf growth 96h | AMA1-RON2 inh | SARS PLpro yeast | Shiga toxin inh | Cycloheximide cs | Pf growth 48h
O=C(C[n+]1ccccc1)N/N=C/c1ccc(Cl)c(Cl)c1 | ? | i | i | i | i | 8.3µM
Cc1c(Cl)cccc1Nc1ncccc1C(=O)OCC(O)CO (stereo not drawn) | i | nt | i | i | i | i
CC(C)CCNC(=O)CCS(=O)(=O)c1cccc2nonc12 | 12µM | i | i | i | i | i
COc1ccnc(Oc2ccccc2)c1C(N)=O | i | i | i | i | i | i
O=C(Nc1ccccc1)N1CCN(c2nc3ccccc3s2)CC1 | nt | i | i | i | 26.7 | ?
COCCCN1C(=O)c2ccc(C(=O)NCCc3ccccc3)cc2C1=O | i | i | i | 94.7 | 45.2 | i
CCOc1cc(CNCc2cccnc2)ccc1OCC(=O)NC(C)(C)C | i | i | i | i | i | i
CCC(c1nnnn1CCOC)N(Cc1cc2cc(C)c(C)cc2[nH]c1=O)CC1CCCO1 (stereo not drawn) | 15µM | i | i | i | i | nt
Cn1nccc1C(=O)Nc1ccc2c(c1)OCO2 | i | i | i | 106.8 | 28.5 | i
Cc1ccc(C)c(Oc2cc(NN3CCCCC3)c([N+](=O)[O-])cc2[N+](=O)[O-])c1 | i | i | i | i | i | i
COC(=O)c1ccccc1NC(=O)c1ccc2c(c1)OCCCO2 | ? | i | i | i | 22.5 | i
CCN(CC(=O)Nc1c(F)cccc1F)C(=O)c1ccc2c(c1)C(=O)N(c1ccccc1C)C2=O | nt | i | nt | nt | nt | nt
CCOc1ccccc1CN1CCC(Oc2ccc(C(=O)NCc3ccccn3)cc2)CC1 | ? | i | i | i | i | 10.4µM
Cc1cc(C(=O)COc2ccc3ccc(=O)oc3c2)c(C)n1Cc1cccs1 | ? | i[11.6 µM] | i | i | 20 | i
COc1ccc(S(=O)(=O)N2CCOCC2)cc1NC(=O)c1cc(=O)[nH]c2ccccc12 | ? | i | i | nt | nt | i
O=S(=O)(NC1CCCCC1)c1cccs1 | i | i | i | i | i | i
CNS(=O)(=O)c1cccc2nsnc12 | i | i | i | i | i | i
O=C(NCc1ccc(F)cc1)c1cc(-c2ccco2)on1 | nt | i | i | i | 19.5 | i
Cc1ccc2c(c1)N(CC(=O)N1CCCCC1)C(=O)C(C)O2 (stereo not drawn) | 9.28µM | i | i | i | i | i
CN(Cc1ccccc1)C(=O)c1ccccc1NC(=O)C1=CSCCO1 | i | i | i | i | i | i
CC1Sc2ccccc2N(CC(=O)N(C(C)C)C(C)C)C1=O (stereo not drawn) | nt | i | i | i | i | i
O=C(NCCCN1CCOCC1)c1cccc(S(=O)(=O)N2CCc3ccccc32)c1 | nt | i | nt | nt | nt | nt
COc1cc([C@@H]2CC=C(C(=O)O)[C@H](c3ccc(C)cc3)N2S(=O)(=O)c2ccc(C)cc2)cc(OC)c1OC | nt | i | i | nt | nt | nt
CCCS(=O)(=O)N1CCN(C2CCC(C)CC2)CC1 (stereo not drawn) | 10µM | i | i | i | i | i
CSc1ncccc1C(=O)Nc1ccc2nc(C)sc2c1 | i | i | i | 49.5 | 19.4 | i
SMILES | Pf growth 96h | AMA1-RON2 inh | SARS PLpro yeast | Shiga toxin inh | Cycloheximide cs | Pf growth 48h
CCOC(=O)c1ccc(NC(=O)c2cc3c(s2)CCC3)cc1 | i | i | i | 54 | 39 | ?
CCc1nnc(NC(=O)CSc2nc(-c3ccccc3)nc3ccccc23)s1 | i | i[11.6 µM] | i | i | i | i
CC(=O)Nc1ccc(N2C(C(C)=O)=NN(c3ccc(Cl)cc3)C2c2sccc2C)cc1 (stereo not drawn) | ? | i | i | i | i | 9.3µM
CC[C@H](C)[C@H](N)C(=O)N[C@H](C(=O)N[C@@H](CO)C(=O)N[C@@H](C)C(=O)N[C@H](C(=O)N[C@H](C(=O)NCC(=O)N[C@H](C(=O)N[C@@H](CC(C)C)C(=O)O)[C@@H](C)CC)C(C)C)C(C)C)[C@@H](C)CC | nt | nt | nt | i | i | nt
Nc1nc(SCC(=O)NCC2CCCO2)[nH]c(=O)c1NC(=O)c1ccc(F)c(F)c1 (stereo not drawn) | 16.5µM | i | i | i | i | i
Cc1cc(=O)oc(C)c1C(=O)NCc1c(F)cc(F)cc1F | ? | i | i | i | 28 | i
CCCc1cc(C(=O)Nc2cc(Br)ccc2O)no1 | i | i | i | 56.8 | 21.7 | 5.22µM
CC(C)CCOc1ccc(C(=O)CCNC(C)C(=O)O)cc1 (stereo not drawn) | i | nt | i | i | i | i
O=C(Nc1ccccc1C(F)(F)F)c1ccsc1 | i | i | i | i | i | i
COc1ccc(-c2nnc(SCc3nc4ccccc4s3)n2C(C)C)cc1 | nt | i | i | 86 | 28 | ?
O=c1cc(-c2ccccc2)nc2cc(-c3ccco3)[nH]n12 | ? | i | i | i | 17.6 | i
Cc1ccc(-c2csc3ncn(C(C)C(=O)O)c(=O)c23)cc1 (stereo not drawn) | i | i | i | i | i | i
O=C(NCCc1ccccc1)c1ccccc1SCC(=O)N1CCCC1 | i | i | i | 97.3 | 26.8 | ?
COc1ccc(CC(NC(C)=O)C(=O)NC2CCN(C(=O)C3CCCCC3)CC2)cc1OC (stereo not drawn) | i | i | i | i | i | i
Cc1cc(C)c(C)c(OCC(=O)O/N=C(\N)c2ccncc2)c1 | i | i | i | i | i | ?
Cc1ccc(C)n1-c1nn(S(=O)(=O)c2ccccc2)c2cccc(F)c12 | ? | i | i | i | i | ?
C=CCOc1ccc(C[C@H](N)C(=O)NC[C@H]2O[C@@H](n3ccc(N)nc3=O)[C@H](O)[C@@H]2O)cc1 | nt | i | nt | nt | nt | nt
COc1ccc(NC(=O)NNS(=O)(=O)c2ccc(OC)c(OC)c2)c(OC)c1 | i | i | i | i | i | i
CC(C)(C)n1ncc2c(=O)n(CC(=O)c3ccccc3)cnc21 | 2.1µM | i | i | 81 | 56 | i
Cc1ccc(C2=NN(C(=O)CNCCO)C(c3cccs3)C2)cc1 (stereo not drawn) | ? | i | i | i | 42 | ?
COCCN(Cc1ccc(OC)cc1)c1c(C)nc2ccc(C(=O)Nc3ccc(NC(C)=O)cc3)cn12 | nt | i | nt | nt | nt | nt
COC(=O)c1ccccc1NC(=O)CCC(=O)N1CC(C)Oc2ccc(C)cc21 (stereo not drawn) | i | i | ? | i | i | i
N#Cc1nc(-c2ccc(Cl)cc2)oc1NCC1CCCO1 (stereo not drawn) | i | i | i | 108 | 21 | i
O=C(O)COCC(=O)N1CCN(c2cc(C(F)(F)F)nc3ccccc23)CC1 | i | i | i | i | i | i
O=C(Nc1ccc(F)cc1)c1sccc1SCc1cccc(C(F)(F)F)c1 | ? | i | i | i | i | 9.28µM
SMILES | Pf growth 96h | AMA1-RON2 inh | SARS PLpro yeast | Shiga toxin inh | Cycloheximide cs | Pf growth 48h
O=C(CCc1nnc2ccc(NCc3ccco3)nn12)N1CCCCC1 | i | i | i | i | i | i
CC(C)NC(=O)C1COc2ccccc2O1 (stereo not drawn) | i | i | i | i | i | i
COc1ccc(Nc2ncnc3c2cnn3-c2ccccc2)cc1OC | ? | i | i | i | i | i
CC1CCN(C(=O)CNC(=O)c2cccc(OC(F)F)c2)CC1 | i | i | i | 48.8 | 18.3 | i
CC(C)(O)C#Cc1ccc(C(=O)NC2CCCCC2)s1 | i | i | i | 74 | 27 | i
O=C(Nc1cccc(C(F)(F)F)c1)NC1CCCCC1 | nt | i | i | i | i | nt
O=C(N/N=C/c1ccc([N+](=O)[O-])o1)c1cc(-c2ccc(-c3ccccc3)cc2)nc2ccccc12 | ? | i | i | 100.7 | 31.8 | ?
Cc1ccc(C(=O)c2ccc(N3CCOCC3)c(F)c2)cc1 | i | i | i | 66 | 62 | i
Cc1ccc(N(CC(=O)NC2CCCC2)C(=O)c2ccc(C)s2)cc1 | i | i | i | i | i | i
Cc1noc(C)c1C(=O)OC(C)C(=O)Nc1ccc(C(N)=O)cc1 (stereo not drawn) | i | i | i | nt | nt | ?
O=C1NC(Cc2ccccc2)c2nc3cc(Cl)ccc3c(=O)n2-c2ccccc21 (stereo not drawn) | nt | nt | i | nt | nt | nt
